Experimental data from PubChem BioAssay AID977607 (Broad Institute, 2014).
Out of some 1,500 compounds screened, about 460 (31%) were called active. Not shown: some 1% with an inconclusive outcome.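 The calls were made as follows: active = curve reaches 40% activation over neutral controls at an AC40 no higher than the top valid tested concentration; inconclusive = no clear call, values can overlap the other calls; inactive = signal moving opposite to the expected increase, and the rest.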 Not all results are given here. Entries with a potency or affinity are not part of this list.

test: GLuc-reported insulin release enhancers, glucose-stimulated beta cells – cell-based, INS-1E, Gaussia luciferase, luminescence, cherry-pick, set 2, dose response (AID 977607); details: INS-1E GLuc insulin secretion reporter, 2-3 h, stronger effect = higher value; at 35 µM, 100% = signal doubled over neutral wells unless noted;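 also: 0% = median of the plate neutral control wells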

Max activation, inactive:
Cc1cccc(C)c1NC(=O)C1c2ccccc2OCC(=O)N1CCCN1CCOCC1 (configuration not stated) -19% [at 3.8 µM, 100% = signal doubled over neutral wells]
Cc1ccc(-c2nc(C#N)c(NCC3CCCO3)o2)cc1 (configuration not stated) -16.4% [at 0.135 µM, 100% = signal doubled over neutral wells]
CCOc1ccc(Nc2oc(-c3cccc(Cl)c3)nc2C#N)cc1 -13.2% [at 0.135 µM, 100% = signal doubled over neutral wells]
CCCCC(=O)Nc1ccc(C(=O)NNC(=O)c2ccc(C)c(Br)c2)cc1 -20.4% [at 3.8 µM, 100% = signal doubled over neutral wells]
CC1CCC(C(C)C)C(OCC(O)CNC(C)c2ccccc2)C1 (configuration not stated) 35.2%
COc1ccc2c(c1)C(C)(Cc1ccc(C(=O)c3ccccc3)cc1)C(=O)N2 (configuration not stated) -33.7%
Cc1ccsc1/C=N/n1c(-c2ccncc2)n[nH]c1=S 18.6%
Cc1ccccc1-c1n[nH]c(=S)n1/N=C/c1c(C)nn(-c2ccccc2)c1C -18% [at 0.0016 µM, 100% = signal doubled over neutral wells]
CC(C(=O)Nc1ccc2[nH]c(=O)[nH]c2c1)N1CCN(Cc2ccc3c(c2)OCO3)CC1 (configuration not stated) -27.3% [at 11 µM, 100% = signal doubled over neutral wells]
O=C1NC(=O)C2(CCCCC2C2CCCCC2)N1 (configuration not stated) 32.9% [at 0.135 µM, 100% = signal doubled over neutral wells]
Cc1ccc(S(=O)(=O)N(C)c2nc3ccccc3n3c(C(C)C)nnc23)cc1 -16.3% [at 0.42 µM, 100% = signal doubled over neutral wells]
Cc1ccc(C(=O)Nc2cccc(C(=O)N/N=C/c3ccc(F)cc3)c2)cc1 -21.7% [at 0.046 µM, 100% = signal doubled over neutral wells]
O=C(O)COc1ccccc1-c1ccccc1 -20.7% [at 3.8 µM, 100% = signal doubled over neutral wells]
CCCCCCC1CCC(C(=O)Nn2c(C)nc3ccccc3c2=O)CC1 (configuration not stated) 26.8% [at 0.015 µM, 100% = signal doubled over neutral wells]
COc1ccccc1NS(=O)(=O)c1cccc(C(=O)N/N=C/c2c(C)nn(-c3ccccc3)c2N2CCCC2)c1 -50.5%
Cc1nn(-c2ccccc2)c(N2CCCC2)c1/C=N/O -12.4% [at 0.046 µM, 100% = signal doubled over neutral wells]
CC(C)NC(=O)OC[C@H]1O[C@H](C#Cc2ccc(C(C)(C)C)cc2)C=C[C@H]1O 54.1%
CC(C)NC(=O)C1(C)CN(S(C)(=O)=O)CC(=O)N1CCCN1CCOCC1 (configuration not stated) -19.6% [at 0.015 µM, 100% = signal doubled over neutral wells]
O=C(O)c1ccc(-n2nnnc2SCc2ccccc2Br)cc1 24.2%
O=C(O)c1ccc(-n2nnnc2SCc2cccc(Br)c2)cc1 -16.4% [at 0.135 µM, 100% = signal doubled over neutral wells]
O=C(Nc1ccc(F)cc1)C1COc2ccccc2O1 (configuration not stated) -26.7%
Cc1ccc(CS(=O)Cc2ccc(C(=O)NCc3ccccc3)o2)cc1 (configuration not stated) 8.81% [at 1.2 µM, 100% = signal doubled over neutral wells]
Clc1ccc(OCCn2ccnc2)c(Cl)c1 53.2%
COc1ccc(/C=C/c2noc(-c3ccccc3OC(C)=O)n2)cc1 -25.1%
O=C(COc1cccc2c1CCNC2=O)NC1CCCCC1 -23.7% [at 1.2 µM, 100% = signal doubled over neutral wells]
CCCCOc1ccc(C2=NNC(=O)CC2)cc1 -15.4% [at 3.8 µM, 100% = signal doubled over neutral wells]
COCCNc1nc(N2CCCCC2)c2cnn(C)c2n1 -16.6% [at 0.42 µM, 100% = signal doubled over neutral wells]
Cc1c(P(=S)(c2ccccc2)c2ccccc2)[n+]2ccccc2n1C/C=C/c1ccccc1 -32.8%
O=C(Nc1ccc(C(=O)N2CCCC2)cc1)c1cccc(C(F)(F)F)c1 -13% [at 0.015 µM, 100% = signal doubled over neutral wells]
O=c1[nH]c2ccccc2nc1-c1nnnn1C1CCCC1 -11.7%
COc1ccc(CN2CCOC2=O)cc1OC -24.4% [at 0.046 µM, 100% = signal doubled over neutral wells]
COc1ccc(-c2nc(N)ncc2-c2ccc(OC)c(OC)c2)c(O)c1 -26.8% [at 0.046 µM, 100% = signal doubled over neutral wells]
COc1ccc(CNC(=O)CCn2c(=O)oc3ccccc32)c(OC)c1 -18.2% [at 3.8 µM, 100% = signal doubled over neutral wells]
O=C([C@H]1O[C@@H](n2ccc(=O)[nH]c2=O)[C@H](O)[C@@H]1O)N1CCN(c2ccc(Cl)cn2)CC1 -17.9% [at 1.2 µM, 100% = signal doubled over neutral wells]
CS(=O)(=O)N1CCCCC1c1cc(C(=O)Nc2cccc(C#N)c2)no1 (configuration not stated) -20.8% [at 0.135 µM, 100% = signal doubled over neutral wells]
COc1ccc(C2=NOC(C(=O)Nc3cccnc3)C2)cc1OC (configuration not stated) 36.7% [at 11 µM, 100% = signal doubled over neutral wells]
COc1ccc(-c2noc(CCC(=O)Nc3cccnc3)n2)cc1OC 10.9%
CCC(CC)NC(=O)c1ccccc1Oc1ccccc1 -14.5% [at 0.046 µM, 100% = signal doubled over neutral wells]
CC(=O)c1ccc2c(c1)N(Cc1ccccc1)C(=O)C(C)S2 (configuration not stated) -15.7% [at 3.8 µM, 100% = signal doubled over neutral wells]
CC(C)(C)c1ccc(C#C[C@@H]2C=C[C@H]3OC(=O)CC/C=C/CCC(=O)OC[C@H]3O2)cc1 -35.6% [at 3.8 µM, 100% = signal doubled over neutral wells]
CCOC(=O)C1=C(COC(=O)c2cccs2)NC(=O)NC1C (configuration not stated) 39.2% [at 11 µM, 100% = signal doubled over neutral wells]
Cc1c(Cc2ccccc2)sc(NC(=O)c2ccco2)c1C(N)=O -16.3% [at 0.015 µM, 100% = signal doubled over neutral wells]
Cc1ccc(C2(C)NC(=O)N(CC(=O)Nc3ccc(-c4nc5ccc(C)cc5s4)cc3)C2=O)cc1 (configuration not stated) -34.8%
Cc1ccc2sc(-c3ccc(NC(=O)c4cc(-n5cnnc5)ccc4Cl)cc3)nc2c1 38.9%
COc1ccc(-c2c(NC(=O)c3ccco3)oc3ccc(Cl)cc3c2=O)cc1 -15.5% [at 0.42 µM, 100% = signal doubled over neutral wells]
CCOc1cc(NC(=O)c2ccco2)c(OCC)cc1NC(=O)c1cc(OC)c(OC)c(OC)c1 33.6%
Cc1ccnc(NC(=O)CNC(=O)c2ccco2)c1 -26.8% [at 3.8 µM, 100% = signal doubled over neutral wells]
CN(C)CCNc1ncnc2oc(-c3ccccc3)c(-c3ccccc3)c12 -17.7% [at 0.0016 µM, 100% = signal doubled over neutral wells]
CCOC(=O)C1CCCN(C(=O)c2ccccc2OC(F)(F)F)CC1 (configuration not stated) -23.6% [at 0.0016 µM, 100% = signal doubled over neutral wells]
CCOc1cc(/C=N/NC(=O)CCn2nnc3ccccc32)ccc1O 23.5%
CCOc1ccccc1OCCC(=O)NNC(=O)Cn1nc(C)cc1C -16% [at 0.005 µM, 100% = signal doubled over neutral wells]
CCn1nnc(NC(=O)c2sc3ccccc3c2Cl)n1 -17.8% [at 3.8 µM, 100% = signal doubled over neutral wells]
Cc1c(NC(=S)NC(=O)c2sc3ccccc3c2Cl)cccc1C(=O)O -23.7% [at 0.0016 µM, 100% = signal doubled over neutral wells]
CCOc1nc(CC(C)C)c2c(c1C#N)CC(C)(C)OC2 -26.5%
O=C(NN(Cc1ccccc1)Cc1ccccc1)c1ccccc1 23.7% [at 1.2 µM, 100% = signal doubled over neutral wells]
O=C(c1cc(-c2ccccc2)nc2ccccc12)N1CCCC1 -13.5% [at 11 µM, 100% = signal doubled over neutral wells]
Cn1cc(C(=O)NCC(=O)Nc2ccccc2Br)cn1 -16.7% [at 0.135 µM, 100% = signal doubled over neutral wells]
